Test results published in PMC4336329 (PLoS ONE, 2015).
About 2,200 (0.71%) of roughly 310,000 compounds showed an effect of 50% or more. The effect is printed as a negative number. The entries come from a sample that favours strong results as a whole.

What follows are molecules tested against human ether-à-go-go-related gene (hERG) potassium channel (human, UniProt Q12809) (assay: primary screen, population patch clamp on CHO cells stably expressing hERG; higher = less effect of the substance).
human ether-à-go-go-related gene (hERG) potassium channel, sequence (Q12809 whole entry, looked up): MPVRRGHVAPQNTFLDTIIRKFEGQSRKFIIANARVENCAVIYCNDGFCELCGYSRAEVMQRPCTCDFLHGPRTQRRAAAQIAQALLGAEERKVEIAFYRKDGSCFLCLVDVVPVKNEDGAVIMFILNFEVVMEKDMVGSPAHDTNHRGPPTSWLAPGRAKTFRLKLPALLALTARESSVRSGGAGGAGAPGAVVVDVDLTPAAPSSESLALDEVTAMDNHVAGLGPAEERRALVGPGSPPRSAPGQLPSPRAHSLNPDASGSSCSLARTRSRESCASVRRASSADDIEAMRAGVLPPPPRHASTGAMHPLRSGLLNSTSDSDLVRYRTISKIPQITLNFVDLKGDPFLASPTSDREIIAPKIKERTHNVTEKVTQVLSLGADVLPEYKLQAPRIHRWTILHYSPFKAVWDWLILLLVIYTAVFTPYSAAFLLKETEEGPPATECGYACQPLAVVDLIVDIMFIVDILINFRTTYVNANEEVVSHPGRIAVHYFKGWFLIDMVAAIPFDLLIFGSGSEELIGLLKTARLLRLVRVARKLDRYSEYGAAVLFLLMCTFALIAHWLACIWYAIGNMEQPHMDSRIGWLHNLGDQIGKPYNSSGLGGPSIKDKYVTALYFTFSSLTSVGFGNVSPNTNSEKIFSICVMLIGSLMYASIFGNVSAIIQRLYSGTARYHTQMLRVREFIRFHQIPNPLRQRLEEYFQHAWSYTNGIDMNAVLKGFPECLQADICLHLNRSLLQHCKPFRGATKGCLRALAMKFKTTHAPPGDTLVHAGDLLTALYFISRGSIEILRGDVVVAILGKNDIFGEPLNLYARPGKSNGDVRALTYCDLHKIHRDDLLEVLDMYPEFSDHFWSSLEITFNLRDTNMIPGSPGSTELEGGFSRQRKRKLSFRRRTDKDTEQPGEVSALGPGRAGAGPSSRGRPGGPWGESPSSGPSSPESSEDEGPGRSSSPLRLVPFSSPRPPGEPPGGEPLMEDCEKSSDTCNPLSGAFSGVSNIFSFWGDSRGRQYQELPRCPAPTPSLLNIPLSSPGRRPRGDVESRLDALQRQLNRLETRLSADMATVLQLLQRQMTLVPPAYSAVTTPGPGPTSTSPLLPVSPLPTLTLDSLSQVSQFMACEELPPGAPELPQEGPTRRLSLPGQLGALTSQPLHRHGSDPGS

Question: With `COc1ccc(CNC(=O)C2(CC3CC(c4ccccc4)=NO3)CCN(C(=O)OC(C)(C)C)CC2)cc1` (stereo not drawn) as the molecule, how does the “hERG current change (%, negative = inhibition) at 1uM” value read?
Answer: Its value is 2.59%.

Question: `CCOc1ccccc1NC1c2ccccc2C(=O)N1Cc1ccco1` (stereo not drawn) was tested. Which “hERG current change (%, negative = inhibition) at 1uM” value did it give?
Answer: Its value is 7.42%.

Question: With `O=C(c1ccco1)N1CCN(Cc2nnc(-c3cccc(Cl)c3)o2)CC1` as the molecule, how does the “hERG current change (%, negative = inhibition) at 1uM” value read?
Answer: The value was -13.8%.

Question: With `COc1cccc(C(=O)NCCCNC(=O)c2cccc(OC)c2)c1` as the molecule, how does the “hERG current change (%, negative = inhibition) at 1uM” value read?
Answer: The value was 12.4%.

Question: Which “hERG current change (%, negative = inhibition) at 1uM” value does the source give for `O/N=C(\COc1ccccc1O)c1ccccc1` here?
Answer: Its value is -0.796%.

Question: Which “hERG current change (%, negative = inhibition) at 1uM” value does the source give for `COc1cc2c(cc1OC)C(C)N(CCc1ccc(Cl)cc1)CC2.O=C(O)/C=C\C(=O)O` (stereo not drawn) here?
Answer: Its value is -39.9%.

Question: For `O=c1cc(CN2CCN(Cc3ccccc3)CC2)c2cc(O)ccc2o1`, which “hERG current change (%, negative = inhibition) at 1uM” value is on record?
Answer: Its value is -39.4%.

Question: `CCCc1[nH]n(-c2ccc([N+](=O)[O-])cc2)c(=O)c1C=NCCCn1ccnc1` was tested. Which “hERG current change (%, negative = inhibition) at 1uM” value did it give?
Answer: Its value is -50.1%.

Question: Which “hERG current change (%, negative = inhibition) at 1uM” value does the source give for `CCN(CC)S(=O)(=O)c1ccc(C(=O)Nc2c3c(nn2C(C)(C)C)CS(=O)(=O)C3)cc1` here?
Answer: Its value is 5.04%.

Question: For `COc1ccc(C(=O)C2CCCN(CCO)C2)c(C)c1` (stereo not drawn), which “hERG current change (%, negative = inhibition) at 1uM” value is on record?
Answer: Its value is 12.5%.

Question: Which “hERG current change (%, negative = inhibition) at 1uM” value does the source give for `N=c1c(C(=O)NC2CCCCC2)cc2c(=O)n3ccccc3nc2n1Cc1ccccc1` here?
Answer: The value was -10.1%.

Question: With `Cc1cccc(N(CC(O)CN2CCCC2)S(=O)(=O)c2ccccc2)c1` (stereo not drawn) as the molecule, how does the “hERG current change (%, negative = inhibition) at 1uM” value read?
Answer: Its value is -35.3%.

Question: For `O=c1c(C=NCCN2CCNCC2)c(-c2ccccc2)[nH]n1-c1ccc([N+](=O)[O-])cc1`, which “hERG current change (%, negative = inhibition) at 1uM” value is on record?
Answer: The value was -31%.

Question: Which “hERG current change (%, negative = inhibition) at 1uM” value does the source give for `O=C(CSc1ccccc1)N1CCCC(N2CCN(c3ccccc3)CC2)C1` (stereo not drawn) here?
Answer: Its value is 2.18%.

Question: `CC(C)(C)NC(=O)/C(=C\C=C\c1ccccc1)NC(=O)c1ccc([N+](=O)[O-])cc1` was tested. Which “hERG current change (%, negative = inhibition) at 1uM” value did it give?
Answer: The value was 11.2%.

Question: With `COc1ccc(CC2(CO)CCN(Cc3cnn(C)c3C)CC2)cc1` as the molecule, how does the “hERG current change (%, negative = inhibition) at 1uM” value read?
Answer: Its value is 6.81%.

Question: How did the “hERG current change (%, negative = inhibition) at 1uM” value turn out when `O=C(CCN1CCN(c2ccc(F)cc2)CC1)Nc1ccccc1F` was run?
Answer: Its value is -9.21%.

Question: For `Nc1ccccc1-[n+]1c(-c2ccccc2)cc(-c2ccccc2)cc1-c1ccccc1.[O-][Cl+3]([O-])([O-])[O-]`, which “hERG current change (%, negative = inhibition) at 1uM” value is on record?
Answer: The value was 0.0928%.

Question: Which “hERG current change (%, negative = inhibition) at 1uM” value does the source give for `COc1cccc(C2CNC3(CCCC(C)C3)c3[nH]c4ccccc4c32)c1OC.Cl` (stereo not drawn) here?
Answer: The value was 8.05%.

Question: For `CCCCn1c(O)c(C(CC)=Nc2ccc(OC)cc2OC)c(=O)[nH]c1=O`, which “hERG current change (%, negative = inhibition) at 1uM” value is on record?
Answer: The value was 4.73%.

Question: For `CN(CC1CCN(CCc2cccc(C(F)(F)F)c2)CC1)C(=O)c1ccc(F)cc1`, which “hERG current change (%, negative = inhibition) at 1uM” value is on record?
Answer: The value was -60%.

Question: For `Cc1ccc(-n2c(N)c(C#N)c(-c3ccc(Cl)cc3)c(C#N)c2=O)cc1`, which “hERG current change (%, negative = inhibition) at 1uM” value is on record?
Answer: The value was 10.8%.

Question: How did the “hERG current change (%, negative = inhibition) at 1uM” value turn out when `Cc1cccc2sc(N(CCCN(C)C)C(=O)c3ccco3)nc12.Cl` was run?
Answer: The value was -54.8%.

Question: Which “hERG current change (%, negative = inhibition) at 1uM” value does the source give for `CC(C(=O)Nc1cccc([N+](=O)[O-])c1)N1CCN(C/C=C/c2ccccc2)CC1` (stereo not drawn) here?
Answer: Its value is -74.2%.

Question: `Cc1c(C(=O)N(CCc2ccccc2)Cc2ccccc2)cccc1[N+](=O)[O-]` was tested. Which “hERG current change (%, negative = inhibition) at 1uM” value did it give?
Answer: Its value is 12.7%.

Question: With `Cc1ccccc1Cn1c(C)nc2ccccc21` as the molecule, how does the “hERG current change (%, negative = inhibition) at 1uM” value read?
Answer: Its value is 10.4%.

Question: Which “hERG current change (%, negative = inhibition) at 1uM” value does the source give for `CC1CCCC(NC(=O)CCCn2c(=S)[nH]c3ccccc3c2=O)C1C` (stereo not drawn) here?
Answer: Its value is 5.25%.

Question: For `CC(=O)Nc1ccc(-c2nnn(CC(=O)c3ccccc3)n2)cc1Cl`, which “hERG current change (%, negative = inhibition) at 1uM” value is on record?
Answer: Its value is 8.22%.

Question: With `Fc1ccc(NC(=S)NC2CCN(Cc3ccccc3)CC2)cc1` as the molecule, how does the “hERG current change (%, negative = inhibition) at 1uM” value read?
Answer: The value was 6.75%.

Question: With `O=C(N/C(=C\c1ccc2c(c1)OCO2)C(=O)N1CCOCC1)c1cccs1` as the molecule, how does the “hERG current change (%, negative = inhibition) at 1uM” value read?
Answer: The value was -18.7%.

Question: For `CCN1CCN(c2c(Cl)cccc2NC(=O)c2ccc([N+](=O)[O-])cc2)CC1`, which “hERG current change (%, negative = inhibition) at 1uM” value is on record?
Answer: Its value is -15.9%.

Question: With `NC(=O)CSc1nnc(Cc2csc(Nc3ccc(F)cc3)n2)n1Cc1ccccc1` as the molecule, how does the “hERG current change (%, negative = inhibition) at 1uM” value read?
Answer: Its value is 11.5%.

Question: With `COc1ccc(Nc2c3c(nc4ccccc24)CCCC3)cc1OC` as the molecule, how does the “hERG current change (%, negative = inhibition) at 1uM” value read?
Answer: The value was -78%.

Question: For `O=C(CN(C(=O)CNC(=O)c1cccs1)c1ccc2c(c1)OCCO2)NC1CCCC1`, which “hERG current change (%, negative = inhibition) at 1uM” value is on record?
Answer: The value was -3.99%.

Question: Which “hERG current change (%, negative = inhibition) at 1uM” value does the source give for `O=C(Nc1ccc2c(c1)OCO2)C1CCN(C(=O)c2ccc(Cl)cc2)CC1` here?
Answer: The value was -59.6%.

Question: Which “hERG current change (%, negative = inhibition) at 1uM” value does the source give for `CC(NC(=O)C(C)N1C(=O)c2cccc([N+](=O)[O-])c2C1=O)c1ccccc1` (stereo not drawn) here?
Answer: Its value is 14.9%.

Question: How did the “hERG current change (%, negative = inhibition) at 1uM” value turn out when `COc1ccc(NC(=O)CS(=O)(=O)c2ccc(F)cc2)cc1` was run?
Answer: Its value is 10.6%.

Question: How did the “hERG current change (%, negative = inhibition) at 1uM” value turn out when `CCOC(=O)C1(CCOc2ccccc2)CCN(Cc2ccc(O)c(Cl)c2)CC1` was run?
Answer: Its value is -2.25%.

Question: Which “hERG current change (%, negative = inhibition) at 1uM” value does the source give for `CC(=O)N1CC(C)Sc2ccc(S(=O)(=O)NCc3ccc(Cl)cc3)cc21` (stereo not drawn) here?
Answer: Its value is 1.91%.

Question: Which “hERG current change (%, negative = inhibition) at 1uM” value does the source give for `Cc1ccc(C(=O)NC2CCN(CCCC(=O)c3ccc(F)cc3)CC2)cc1` here?
Answer: Its value is -72.9%.

Question: With `CC(=O)c1ccc(N2CCN(C(=O)COc3ccc(F)cc3)CC2)c(F)c1` as the molecule, how does the “hERG current change (%, negative = inhibition) at 1uM” value read?
Answer: Its value is -62.7%.

Question: For `COc1ccc(CC2(CO)CCN(Cc3cnn(-c4ccccc4)c3)CC2)cc1`, which “hERG current change (%, negative = inhibition) at 1uM” value is on record?
Answer: Its value is -57.2%.
